High-throughput results from PubChem.
Compounds with a hit are over-represented: about 2.8% of the library has one in this group of screens.
PME-1 primary: PME-1 (human) inhibition; Q9Y570; recombinant PME-1, FP-Rh probe fluorescence polarization; inhibition, % at 5.9 µM; 0.53% of 320,000 active;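 active = inhibition above the campaign mean of all compounds plus 3 SD, cut at about 26% in these data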;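 also: competitive labeling of PME-1 active site by serine hydrolase directed probe; 0% = PME-1 with DMSO and 100% = wells lacking PME-1 enzyme; inhibitors block probe labeling so polarization falls and inhibition rises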
PAFAH1B2 inh: PAFAH1B2 (human) inhibition; inhibition, % at 3.39 µM; AID 492953; 1.2% of 340,000 active; recombinant PAFAH1B2, FP-rhodamine activity probe, fluorescence polarization; P68402;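 active = inhibition above the mean of all tested compounds plus 3 SD, cut at about 24% in these data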;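 also: 0% = enzyme with DMSO and 100% = wells lacking PAFAH1B2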
Target sequence (P68402 whole entry, looked up): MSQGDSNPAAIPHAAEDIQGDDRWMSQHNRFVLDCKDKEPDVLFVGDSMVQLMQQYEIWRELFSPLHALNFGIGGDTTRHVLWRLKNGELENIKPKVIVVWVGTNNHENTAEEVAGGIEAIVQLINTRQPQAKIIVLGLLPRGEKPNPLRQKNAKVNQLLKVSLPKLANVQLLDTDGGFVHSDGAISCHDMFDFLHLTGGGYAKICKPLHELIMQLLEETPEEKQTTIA
PAFAH2 inh: PAFAH2 (human) inhibition; 0.99% of 340,000 active; Q99487; recombinant PAFAH2, FP-rhodamine activity probe, fluorescence polarization; AID 492956; inhibition, % at 3.39 µM;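 active = inhibition above the mean over all tested compounds plus 3 SD, cut at about 30% in these data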;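 also: inhibitors block probe labeling of enzyme so polarization drops; 0% = enzyme with DMSO and 100% = wells lacking PAFAH2 protein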
pPAFAH inh: inhibitors of human plasma PAF acetylhydrolase (pPAFAH) | Q13093 | recombinant pPAFAH, FP-rhodamine probe fluorescence polarization | inhibition, % at 3.39 µM | 1.5% of 330,000 active;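 active = inhibition above the mean inhibition across the screen plus 3 SD, cut at about 25% in these data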;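 also: inhibitors block binding of the rhodamine activity-based probe so polarization drops; 0% = enzyme with DMSO and 100% = wells lacking pPAFAH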
PAFAH1B3 inh: inhibitors of human PAFAH1B3. Q15102. inhibition, % at 3.39 µM. 0.28% of 340,000 active. recombinant PAFAH1B3, FP-rhodamine probe, fluorescence polarization. AID 492972;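 active = inhibition above the screen-wide average of all tested compounds plus 3 SD, cut at about 25% in these data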;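 also: 0% = enzyme with DMSO only and 100% = wells lacking PAFAH1B3 protein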
Target sequence (Q15102 whole entry, looked up): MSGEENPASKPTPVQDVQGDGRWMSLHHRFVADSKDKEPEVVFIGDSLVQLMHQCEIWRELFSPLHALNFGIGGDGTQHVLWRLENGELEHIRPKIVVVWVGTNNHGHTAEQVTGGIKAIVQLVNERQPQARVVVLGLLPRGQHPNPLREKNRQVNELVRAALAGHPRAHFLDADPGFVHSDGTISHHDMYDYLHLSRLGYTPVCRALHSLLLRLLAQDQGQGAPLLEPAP
Fam108B inh: blocks mouse Fam108B hydrolase in RBBP9 counter-screen. AID 1947. inhibition, % at 9.51 µM. recombinant Fam108B, FP-Rh probe fluorescence polarization. 0.33% of 300,000 active;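 active = inhibition above the screen mean inhibition plus 3 SD, computed separately per campaign, cut at about 18% in these data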;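 also: inhibitors lower polarization as less probe binds the enzyme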
An asterisk follows results filed as active; · = not tested or not shown.

SMILES	PME-1 primary	PAFAH1B2 inh	PAFAH2 inh	pPAFAH inh	PAFAH1B3 inh	Fam108B inh
Fc1cccc2sc(Nc3nc4cc5c(cc4s3)OCO5)nc12	71.9*	2.6	-3.9	7.5	4.0	17.1
CC1=NC(=O)C(N=Nc2cccc(O)c2)N1c1ccccc1 (centres undefined)	30.4*	-0.1	13.1	11.6	-1.3	4.1
C=CCn1c(-c2cccn(Cc3ccc(Cl)cc3Cl)c2=O)n[nH]c1=S	-0.9	29.1*	2.2	-6.1	5.1	2.6
Cc1ccc2[nH]c(C(=O)O)c(NC(=O)[C@@H]3C[C@@H]3c3ccccc3)c2c1	6.2	30.8*	6.7	6.8	2.6	1.3
CC1CCN(C(=O)c2[nH]cnc2C(=O)NCc2ccc(CNC(=O)OC(C)(C)C)cc2)CC1	0.3	5.3	-2.9	-0.1	6.2	·
O=S(=O)(Nc1ccc(F)cc1)c1ccc(NC(=S)Nc2ccccc2)cc1	-0.1	-2.2	2.4	25.0*	1.5	-12.0
COc1ccc(C(=O)N/N=C/c2ccc(OC)c(COc3ccc(F)cc3)c2)cc1	-19.9	-4.9	-24.2	8.7	6.8	-14.0
O=[N+]([O-])c1ccccc1N/N=C/c1c[nH]c2ccccc12	50.1*	3.9	8.7	25.2*	12.1	6.2
[O-][n+]1onc2c1CCC(=N/O)/C2=N\Nc1ccccc1	10.8	·	·	40.9*	·	2.3
Cc1ccsc1C(=O)OCC(=O)Nc1ccc(Cl)cc1C(F)(F)F	-1.6	2.7	51.1*	32.6*	1.1	0.0
Cc1c(C(=O)O)cccc1-c1ccc(/C=N/Nc2ccc(Br)cc2)o1	28.6*	2.8	20.1	25.8*	6.1	7.0
CCCCOC(=O)c1ccc(NS(=O)(=O)c2cc(-c3nnnn3CC)ccc2OC)cc1	4.8	5.9	-0.1	28.4*	9.0	-3.6
CCCn1c(N)c(C(=O)CSc2nc(N)cc(=O)[nH]2)c(=O)n(C)c1=O	0.8	-9.9	-4.0	1.6	-0.9	·
Cc1ccc(SCC2(O)CCN(C(=O)c3ccc(Cl)cc3)CC2)cc1	3.1	5.8	-1.9	28.4*	-1.8	6.5
CC(=O)CCc1ccc(Oc2nc(-c3cccnc3)nc3ccccc23)cc1	0.5	2.3	2.8	24.6*	2.9	-3.0
Cc1ccc(S(=O)(=O)NNC(=O)CCCCC(=O)NNS(=O)(=O)c2ccc(C)cc2)cc1	-1.7	24.0	10.6	-0.3	4.6	-0.8
CNC(=S)N1CCN(c2nc(-c3ccc(Cl)cc3)cs2)CC1	1.1	-0.5	3.4	4.2	3.0	3.8
O=C(Nc1ccc(NS(=O)(=O)c2ccccc2)cc1)c1ccccc1	-4.7	9.6	9.6	34.4*	-4.6	-0.9
COC(=O)c1cc(NC(=O)Cc2cccs2)cc(C(=O)OC)c1	0.1	5.3	8.9	26.4*	11.3	0.2
CCn1c2ccccc2c2cc(NC(=O)c3cc(C)on3)ccc21	12.0	0.1	-0.2	11.2	6.0	6.5
CSc1nc(NCc2ccco2)c2sc3nc(C(C)C)c4c(c3c2n1)CC(C)(C)OC4	-14.7	3.2	-3.2	1.8	4.5	-4.7
CC(C)c1ccc(NC2CCCN(C(=O)c3ccc4nccnc4c3)C2)cc1 (centres undefined)	-9.2	3.7	0.5	4.8	-0.3	-1.7
O=C1CC(CSc2ccc(Cl)cc2)=NN1	3.6	·	·	14.6	·	1.2
CN(C)c1ccc(/C=C/C(=O)c2ccccc2)cc1[N+](=O)[O-]	7.0	-0.9	6.5	8.5	0.8	10.6
CCn1c(CSCc2ccc(F)cc2)nnc1SCC(=O)NCc1ccccc1	-7.0	29.9*	-0.3	4.2	2.2	1.5
SMILES	PME-1 primary	PAFAH1B2 inh	PAFAH2 inh	pPAFAH inh	PAFAH1B3 inh	Fam108B inh
CC(C)CSc1nc2c(=O)[nH][nH]c(=O)c2n1Cc1ccccc1	1.9	18.6	1.3	29.6*	8.9	4.2
CC(c1ccncn1)N(C)Cc1nc(-c2ccc(C(F)(F)F)cc2)no1 (centres undefined)	-11.0	-0.3	2.6	-1.0	8.0	-1.1
Oc1ccc(C=Nc2ccccc2-c2nc3ccccc3[nH]2)cc1	4.1	7.2	-12.5	5.8	8.4	7.8
COc1cc(/C=N/NC(=O)C(=O)NCC2CCCO2)ccc1O (centres undefined)	3.5	4.1	-6.0	-3.4	-0.6	3.7
Cc1ccc(CCNS(=O)(=O)c2ccc3c(c2)N(C)CCO3)cc1	1.4	29.9*	0.6	10.4	2.7	0.3
CC(=O)Nc1c(C(=O)O)ccc(C)c1OCc1ccccc1	·	3.9	1.1	·	10.4	·
Cc1cc(O)ccc1NC(=O)Cc1cccc2ccccc12	·	5.1	1.1	·	1.7	·
COC(=O)c1ccc(N2CCc3ccccc32)c([N+](=O)[O-])c1	5.5	7.2	4.7	24.8*	1.7	2.8
